# Assay results published in PubChem BioAssay (NCI).
# About 83,000 compounds went through this panel and 20% of them were active in at least one assay; those are over-represented in the sample as a whole.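 For each line, cells grew in 96-well plates with the test compound present at a single concentration for 48 hours.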 A number with no mark means an inactive call. Activity calls are given as the source filed them. Rule for the calls: active = growth percent below 10; inactive = the rest.
# Tested on: HL-60(TB) leukemia
# Experiment: NCI-60 one-dose screen, 48 h (100 = growth as untreated, 0 = no growth, -100 = all killed)
# Details: 10 µM unless noted
row,SMILES,growth
1,CC1=CCC(OC(=O)C(C)(C)CCC(O)(C(=O)OC2(C(C)C)CCC3(C)OC3C2)C(C)C)(C(C)C)CC1 (stereo not given),-43.1% (active)
2,COc1ccc(/C=C2\COc3ccc(O)cc3C2=O)cc1OC,3.81% (active)
3,C=C1C(=O)O[C@H]2[C@H]1CC/C(COC(=O)c1cc(OC)c(OC)c(OC)c1)=C\CC[C@@]1(C)O[C@@H]21,-65.1% (active)
4,COc1ccc(-c2ccc(-c3ccc(C(=N)N)cn3)s2)cc1Cl,-55.3% (active)
5,COC(=O)c1cc(Nc2ccc(O)c3c2C(=O)c2c([N+](=O)[O-])ccc(O)c2C3=O)cc(C(=O)OC)c1,62.3%
6,COC(OC)C1(c2ccccc2)NC(=O)NC1=O (stereo not given),122%
7,C(#Cc1ccccc1C#Cc1ccccn1)c1ccc(OCCCCCCOc2ccc(C#Cc3ccccc3C#Cc3ccccn3)cc2)cc1,14.3%
8,COC(=O)c1cc2oc(/C=N\NC(=O)c3cc4oc(C)c(C)c4[nH]3)cc2[nH]1,103%
9,Cn1cc(-c2cc3ncnc(Nc4ccc(CC(=O)Nc5cc(C(C)(C)C)nn5C)cc4)c3s2)cn1,63.4%
10,O=C(NC1CCCCC1)c1ccc(Cl)cc1,92.8%
11,CN1CCN(Cc2ccc(NC(=O)c3cncc(C#Cc4cncc5nccnc45)c3)cc2C(F)(F)F)CC1,1.66% (active)
12,COc1ccc(-c2ccc(=O)oc2-c2cc(OC)c(OC)c(OC)c2)cc1O,-55.6% (active)
13,C=CC(=O)NCc1cccc(Nc2ncc(Br)c(NCCCNC(=O)C3CCC3)n2)c1,-50% (active)
14,Oc1ccccc1/C=N/NC(=S)NC1CC2C=CC1C2 (stereo not given),58.3%
15,CN1CCN(CCCOc2ccc3nc(Nc4cc(Cl)cc(Cl)c4)ccc3c2)CC1,-39.2% (active)
16,O=c1c(F)cn(Cc2ccccc2CCl)c(=O)n1Cc1ccccc1CCl,-63.6% (active)
17,COc1ccc(/C=C(\C#N)c2cc(OC)c3c(c2)OCO3)cc1,-1.4% (active)
18,Fc1ccc(NCc2nnc(-c3ccc(Cl)cc3)o2)cc1,69.5%
19,Cc1cc(Cc2cc(C)cc(C(C)(C)C)c2O)c(O)c(C(C)(C)C)c1,59.3%
20,O=C(C1=Cc2cc3ccccc3n2Cc2cnnn21)c1ccc(O)cc1,41.7%

row,SMILES,growth
1,COc1cc(C(=O)NNC(=O)c2ccccc2C(=O)O)cc(OC)c1OC,5.84% (active)
2,Fc1ccccc1Nc1ccc2nnc(-c3ccncc3)n2n1,92.6%
3,Nc1ccc(-c2nc3cc(Oc4ccc(Oc5ccc6[nH]c(-c7ccc(N)cc7)nc6c5)cc4)ccc3[nH]2)cc1,103%
4,CCN(CC)CCCC(C)N/C(=C1\C(=O)NC(=O)\C1=C(/NC(C)CCCN(CC)CC)c1cccc(OC)c1)c1cccc(OC)c1 (stereo not given),-35.6% (active)
5,CCc1ccc(/C=C/c2ccc(O)c3ncccc23)[n+](C)c1,104%
6,COc1ccc(CCN2C(=O)/C(=C/c3ccc(C4Oc5ccccc5C5CC(c6ccccc6)=NN54)cc3)SC2=S)cc1 (stereo not given),97.7%
7,COc1cccc(CC(C)=C(c2ccc(OCCCN(C)C)cc2)c2ccc(OCCCN(C)C)cc2)c1,-68% (active)
8,O=C1Nc2ccccc2/C1=C\c1cccc(/C=C2/C(=O)Nc3ccccc32)n1,-48.6% (active)
9,CN(C)c1ccc(/C=C(\C#N)c2cc3ccccc3n2C)cc1,2.69% (active)
10,COc1cc(C2=NN(C(C)=O)C(c3ccc(OC(C)=O)cc3OC(C)=O)O2)c(OC(C)=O)c2ccccc12 (stereo not given),-17.9% (active)
11,O=[N+]([O-])c1cc2c(cc1Br)C1C(C3C2C(Cl)(Cl)C(Cl)=C(Cl)C3(Cl)Cl)C(Cl)(Cl)C(Cl)=C(Cl)C1(Cl)Cl (stereo not given),110%
12,c1ccc(N2CCN(c3nncc4ccccc34)CC2)nc1,96.6%
13,CN1CCC(OC2c3ccccc3CCc3ccccc32)CC1,99.1%
14,CCOC(=O)c1c(C)nc2c(c1N)/C(=C/c1cccs1)C(=O)N2c1ccc(OC)cc1,90.2%
15,O=C(NNC(=S)Nc1ccccc1)c1ccc(Nc2ncnc3c2cnn3-c2cccc(Br)c2)cc1,111%
16,CN(C)CC(C)(CN(C)C)C(=O)/C=C/c1c(Cl)cccc1Cl,-5.28% (active)
17,CC(C)C1CCC(C)C(C2(C#N)C(N)=NC(N)=C2C#N)C1=O (stereo not given),96.7%
18,Cn1c(=O)[nH]c2ccccc2c1=O,111%
19,C=C(CNCCc1ccc(O)cc1)[C@@H]1CC[C@]2(COC3CCCCO3)CC[C@]3(C)[C@H](CC[C@@H]4[C@@]5(C)CCC(NCCO)C(C)(C)[C@@H]5CC[C@]43C)[C@@H]12 (stereo not given in full),-59.5% (active)
20,CCOc1ccc(Nc2nc(-c3ccc4c(c3)NC(=O)CO4)cs2)cc1,66.9%
